The text below walks through data of ChEMBL document CHEMBL4513141, “CO-ADD screening of NIH (USA) - Clinical Collection” (2021).

One may read the Inhibition as the relative decrease from the control value, in per cent.

Entries with a potency or affinity are not part of this list.

For one experiment, the system named is Staphylococcus aureus. The settings on record: Concentration 20 uM; ASSAY_TEST Inhibition of Bacterial Growth; detection method Absorption (OD600); MEDIA CAMHB; plate type 384well; NBS; CORNING #3640; time 18 hr.
In the next experiment the test system is Escherichia coli. Particulars: Concentration 20 uM; ASSAY_TEST Inhibition of Bacterial Growth; detection method Absorption (OD600); MEDIA CAMHB; plate type 384well; NBS; CORNING #3640; time 18 hr.

For `NS(=O)(=O)c1cc(C2(O)NC(=O)c3ccccc32)ccc1Cl` (centres undefined) [CHLORTHALIDONE], the results for the Inhibition in the experiment with Staphylococcus aureus and with Escherichia coli were 15.62% and -0.28%, respectively.
The corresponding values for `CC(=O)OC1C([N+]2(C)CCCCC2)C[C@H]2C3CC[C@H]4C[C@H](OC(C)=O)C([N+]5(C)CCCCC5)CC4(C)[C@H]3CCC12C.[Br-].[Br-]` (some centres undefined) are 8.65% and 6.22%.
For the molecule `CN1CCN2c3ncccc3Cc3ccccc3C2C1` (centres undefined) [MIRTAZAPINE], the Inhibition with Staphylococcus aureus is -16.68%; in the experiment with Escherichia coli it was -1.97%.
The corresponding values for `C#CCN(C)[C@H](C)Cc1ccccc1.Cl` [SELEGILINE HYDROCHLORIDE] are -22.3% and 3.38%.
On the same counts, the results for `CC[C@@H](C(N)=O)N1CCCC1=O` are 18.53% and 0.96%.
In the case of `CN1C(=O)CN=C(c2ccccc2)c2cc(Cl)ccc21` [DIAZEPAM], the Inhibition was 9.71% in the experiment on Staphylococcus aureus and 3.05% with Escherichia coli.
For the molecule `CN1[C@@H]2CC[C@H]1CC(OC(=O)C(CO)c1ccccc1)C2` (some centres undefined), the Inhibition in the experiment on Staphylococcus aureus is reported as 1.53%; in the experiment on Escherichia coli, -5.78%.
The corresponding values for `Cl.Cl.OCCN1CCN(CCCN2c3ccccc3Sc3ccc(C(F)(F)F)cc32)CC1` [FLUPHENAZINE HYDROCHLORIDE] are 12.42% and -6.08%.
On the same counts, the results for `C#C[C@]1(OC(C)=O)CC[C@H]2[C@@H]3CCC4=CC(=O)CC[C@@H]4[C@H]3CC[C@@]21C` [NORETHINDRONE ACETATE] are 11.13% and -1.23%.
The corresponding values for `CCOC(=O)c1cncn1[C@H](C)c1ccccc1` [ETOMIDATE] are 11.17% and 2.26%.
Consider `COC(=O)C[C@](O)(CCCC(C)(C)O)C(=O)O[C@@H]1C(OC)=C[C@]23CCCN2CCc2cc4c(cc2[C@H]13)OCO4` [OMACETAXINE MEPESUCCINATE], for which the values for the Inhibition in the experiment with Staphylococcus aureus and in the experiment with Escherichia coli were 10.39% and 7.87%, respectively.
The corresponding values for `Br.COc1ccc2c(c1)[C@]13CCCC[C@@H]1[C@H](C2)N(C)CC3.O` [DEXTROMETHORPHAN HYDROBROMIDE] are 17.11% and 4.79%.
For `c1ccc(Cn2ccnc2)cc1`, the results for the Inhibition with Staphylococcus aureus and in the experiment on Escherichia coli were 13.36% and -1.92%, respectively.
For the molecule `CC(O)(CS(=O)(=O)c1ccc(F)cc1)C(=O)Nc1ccc(C#N)c(C(F)(F)F)c1` (centres undefined) [BICALUTAMIDE], the Inhibition was -1.51% with Staphylococcus aureus and 6.59% in the experiment with Escherichia coli.
The corresponding values for `c1ccc2c(c1)Nc1ccccc1S2` [PHENOTHIAZINE] are -22.92% and 9.21%.
On to `CC(NC(C)(C)C)C(=O)c1cccc(Cl)c1.Cl` (centres undefined) [BUPROPION HYDROCHLORIDE], for which the Inhibition in the experiment on Staphylococcus aureus is -23.91%; with Escherichia coli, 5.32%.
The corresponding values for `Cc1nnc2n1-c1ccc(Cl)cc1C(c1ccccc1)=NC2` [ALPRAZOLAM] are 16.72% and 0.08%.
With `O=C(O)C(Cl)Cl` [DICHLOROACETIC ACID], the results for the Inhibition in the experiment with Staphylococcus aureus and in the experiment on Escherichia coli were 11.87% and 3.62%, respectively.
For the molecule `c1cncc([C@@H]2CCCN2)c1` [NORNICOTINE], the Inhibition with Staphylococcus aureus is 12.8%; with Escherichia coli, -3.23%.
The corresponding values for `CCC(COC(=O)c1cc(OC)c(OC)c(OC)c1)(c1ccccc1)N(C)C.O=C(O)/C=C\C(=O)O` (centres undefined) are 4.02% and 7.24%.
The corresponding values for `COC(=O)C1=C(C)NC(C)=C(C(=O)OC)C1c1ccccc1[N+](=O)[O-]` [NIFEDIPINE] are 16.67% and 3.8%.
With `Cc1c(O)c(=O)ccn1C` [DEFERIPRONE], the Inhibition is 9.56% in the experiment on Staphylococcus aureus and -6.38% in the experiment on Escherichia coli.
On the same counts, the results for `CNS(=O)(=O)Cc1ccc2[nH]cc(CCN(C)C)c2c1.O=C(O)CCC(=O)O` [SUMATRIPTAN SUCCINATE] are 12.49% and 0.9%.
For `CC(C)NCC(O)COc1cccc2[nH]ccc12` (centres undefined) [PINDOLOL], the Inhibition stood at 7.44% in the experiment with Staphylococcus aureus and 5.35% with Escherichia coli.
Regarding `O=C(O[C@@H]1Cc2c(O)cc(O)cc2O[C@@H]1c1cc(O)c(O)c(O)c1)c1cc(O)c(O)c(O)c1` [EPIGALOCATECHIN GALLATE], the Inhibition with Staphylococcus aureus came to 13.39%; in the experiment with Escherichia coli, 5.85%.
In the case of `CN1C(=O)CN=C(c2ccccc2)c2cc([N+](=O)[O-])ccc21` [NIMETAZEPAM], the Inhibition turned out to be 10.78% with Staphylococcus aureus and 1.04% with Escherichia coli.
For the molecule `COc1ccc2[nH]cc(CCN)c2c1` [5-METHOXYTRYPTAMINE], the Inhibition with Staphylococcus aureus was 3.43%; with Escherichia coli, -0.18%.
For `N=C(NCc1ccc(Cl)cc1)SCCCc1c[nH]cn1` [CLOBENPROPIT], the Inhibition in the experiment with Staphylococcus aureus is listed as -4.61%; in the experiment on Escherichia coli it was -3.53%.
The corresponding values for `NC(=O)OCCCc1ccccc1` [PHENPROBAMATE] are 11.43% and 2.85%.
As for `CN1C(=O)COc2c(C(=O)NC3CN4CCC3CC4)cc(Cl)cc21.Cl` (centres undefined), the Inhibition was 14.32% in the experiment with Staphylococcus aureus and 3.95% with Escherichia coli.
The corresponding values for `CN(C)CCc1c[nH]c2ccc(C[C@H]3COC(=O)N3)cc12` [ZOLMITRIPTAN] are 3.79% and 7.38%.
For the molecule `CC(=O)[C@H]1CC[C@H]2[C@@H]3CCC4=CC(=O)CC[C@]4(C)[C@H]3CC[C@]12C` [PROGESTERONE], the Inhibition was determined as 12.63% in the experiment with Staphylococcus aureus and 3.02% in the experiment on Escherichia coli.
Take `Cc1ncc2n1-c1ccc(Cl)cc1C(c1ccccc1F)=NC2.Cl` [MIDAZOLAM HYDROCHLORIDE]: the Inhibition with Staphylococcus aureus is listed as -27.39%; with Escherichia coli, 7.58%.
The corresponding values for `C[N+]1(CCC(C(N)=O)(c2ccccc2)c2ccccc2)CCCCC1.[Br-]` [FENPIVERINIUM BROMIDE] are 4.81% and -0.64%.
On the same counts, the results for `COc1cc(N)c(Cl)cc1C(=O)NC1CN2CCC1CC2.Cl.O` (centres undefined) [ZACOPRIDE HYDROCHLORIDE] are -3.02% and 7.58%.
In the case of `COC(=O)N1CCN(C(=O)Cc2ccc(Cl)c(Cl)c2)C(CN2CCCC2)C1.O=C(O)/C=C/C(=O)O` (centres undefined), the Inhibition amounted to 12.27% with Staphylococcus aureus and 2.23% in the experiment with Escherichia coli.
Consider `Cl.c1ccc2c(CC3=NCCN3)cccc2c1` [NAPHAZOLINE HYDROCHLORIDE], for which the Inhibition was found to be 21.19% with Staphylococcus aureus and 2.28% in the experiment with Escherichia coli.
For the molecule `CC(C)NCC(O)c1ccc(O)c(O)c1.Cl` (centres undefined) [ISOPROTERENOL HYDROCHLORIDE], the Inhibition is listed as 7.54% in the experiment on Staphylococcus aureus and -1.63% in the experiment with Escherichia coli.
Turning to `CC(C)N(CCC(C(N)=O)(c1ccccc1)c1ccccn1)C(C)C.O=P(O)(O)O` (centres undefined) [DISOPYRAMIDE PHOSPHATE], the values for the Inhibition in the experiment with Staphylococcus aureus and with Escherichia coli were 5.5% and -2.32%, respectively.
Regarding `COc1cc(-c2ccc(=O)[nH]n2)ccc1OC(F)F` [ZARDAVERINE], the Inhibition with Staphylococcus aureus was 7.7%; with Escherichia coli, -1.99%.
In the case of `Oc1ncnc2[nH]ncc12` [ALLOPURINOL], the Inhibition in the experiment with Staphylococcus aureus amounted to 15.53%; with Escherichia coli it was 6.23%.
`CC(C)(C)NCC(O)c1cc(O)cc(O)c1.O=S(=O)(O)O` (centres undefined): the Inhibition amounted to 5.47% in the experiment with Staphylococcus aureus and 5.21% in the experiment on Escherichia coli.
Take `Cn1c(=O)c2nc[nH]c2n(C)c1=O.O` [THEOPHYLLINE]: the Inhibition in the experiment with Staphylococcus aureus was -24.23%; in the experiment on Escherichia coli it was 7.82%.
The corresponding values for `Cl.FC(F)(F)c1cccc(N2CCNCC2)c1` [N- (3-TRIFLUOROMETHYLPHENYL)PIPERAZINE HYDROCHLORIDE (TFMPP)] are -3.1% and 6.36%.
The corresponding values for `CC(COc1ccccc1)N(CCCl)Cc1ccccc1.Cl` (centres undefined) [PHENOXYBENZAMINE HYDROCHLORIDE] are 12.58% and 3.59%.
`CN1[C@@H](CC(=O)c2ccccc2)CCC[C@H]1C[C@H](O)c1ccccc1.Cl` [LOBELINE HYDROCHLORIDE]: the Inhibition with Staphylococcus aureus was 13.97%; with Escherichia coli it was -0.94%.
As for `CNC1=Nc2ccc(Cl)cc2C(c2ccccc2)=[N+]([O-])C1` [CHLORDIAZEPOXIDE], the Inhibition was 15.47% with Staphylococcus aureus and 3.48% in the experiment with Escherichia coli.
As for `Br.Br.CN1CC[C@]2(c3cccc(O)c3)Cc3nc4ccccc4cc3C[C@H]2C1.O`, the Inhibition is recorded as 5.38% in the experiment on Staphylococcus aureus and 1.66% with Escherichia coli.
For the molecule `CN/C(=N\CCSCc1nc[nH]c1C)NC#N` [CIMETIDINE], the Inhibition is listed as 12.6% in the experiment on Staphylococcus aureus and -4.2% in the experiment with Escherichia coli.
The corresponding values for `C[N+]1(C)CCCC(OC(=O)C(O)(c2ccccc2)c2ccccc2)C1.[Br-]` (centres undefined) [MEPENZOLATE BROMIDE] are 1.79% and 3.23%.
In the case of `Fc1ccc([C@@H]2CCNC[C@H]2COc2ccc3c(c2)OCO3)cc1.O=C(O)/C=C\C(=O)O`, the results for the Inhibition in the experiment on Staphylococcus aureus and in the experiment on Escherichia coli were 0.49% and 6.75%, respectively.
Turning to `O=C(O)CCCc1ccc(N(CCCl)CCCl)cc1` [CHLORAMBUCIL], the Inhibition came out at 7.69% with Staphylococcus aureus and 8.33% in the experiment on Escherichia coli.
The corresponding values for `Cl.O=C1CC2(CCCC2)CC(=O)N1CCCCN1CCN(c2ncccn2)CC1` [BUSPIRONE HYDROCHLORIDE] are 17.44% and 4.5%.
On the same counts, the results for `C[C@H](CCC(=O)O)[C@H]1CC[C@H]2[C@@H]3C(=O)C[C@@H]4CC(=O)CC[C@]4(C)[C@H]3CC(=O)[C@]12C` [DEHYDROCHOLIC ACID] are 8.43% and 9.29%.
The corresponding values for `C[C@]12CC[C@H](O)CC1=CC[C@@H]1[C@@H]2CC[C@]2(C)C(=O)CC[C@@H]12` [PRASTERONE] are 13.56% and 2.6%.
Consider `CN1CCN(C(=O)O[C@H]2c3nccnc3C(=O)N2c2ccc(Cl)cn2)CC1` [ESZOPICLONE], for which the values for the Inhibition with Staphylococcus aureus and in the experiment on Escherichia coli were -7.93% and -0.26%, respectively.
With `CCCN1C[C@H](CSC)C[C@@H]2c3cccc4[nH]cc(c34)C[C@H]21.CS(=O)(=O)O` [PERGOLIDE MESYLATE], the Inhibition in the experiment with Staphylococcus aureus is recorded as 12.62%; in the experiment on Escherichia coli it was 4.25%.
With `CN(C)CCc1c[nH]c2ccc(Cn3cncn3)cc12.O=C(O)c1ccccc1` [RIZATRIPTAN BENZOATE], the Inhibition in the experiment with Staphylococcus aureus is on record as 12.43%; in the experiment on Escherichia coli, -5.47%.
In the case of `C=C1C[C@@H]2[C@H](CC[C@]3(C)C(=O)CC[C@@H]23)[C@@]2(C)C=CC(=O)C=C12` [EXEMESTANE], the Inhibition with Staphylococcus aureus is recorded as 13.66%; in the experiment on Escherichia coli, -6.95%.
On the same counts, the results for `C[C@]12CCC(=O)C=C1CC[C@@H]1[C@@H]2CC[C@@]2(C)[C@H]1CC[C@]2(C)O` [METHYLTESTOSTERONE] are 7.28% and 3.56%.
Consider `Nc1nc2ccc(Cl)cc2c2nc(-c3ccco3)nn12` [CGS-15943], for which the Inhibition in the experiment on Staphylococcus aureus stood at 11.02%; with Escherichia coli, 5.2%.
In the case of `CN1[C@@H]2CC[C@H]1C[C@@H](OC(=O)c1c[nH]c3ccccc13)C2.Cl`, the values for the Inhibition with Staphylococcus aureus and with Escherichia coli were 18.1% and -3.68%, respectively.
